Substitutions are numbered along the chain they refer to.
How the values were obtained:
Assay in all cases: yeast three-hybrid, YBZ-1, SC-Leu-His + 0.5 mM 3-AT, 4 days
Settings in all cases: tags: N-Gal4 AD-HA kept; label: inside an RPR1-promoter hybrid RNA with tandem MS2 sites; ssRNA
[1] = molecular target: PUM1 PUF domain R2-CGI (Homo sapiens, UniProt Q14671 828-1176, N899C;Y900G;Q903I)
Method in brief: (§1)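 Pumilio-1 PUF domain libraries, randomized at the three base-contacting residues of each repeat, were co-expressed with matching RNA elements from a centromeric plasmid in strain YBZ-1, which carries a LexA–MS2 coat fusion and a HIS3 reporter. Transformants grew for four days on SC-Leu (input) or on SC-Leu-His + 0.5 mM 3-AT (selection), and the repeat regions were PCR-amplified and Illumina-sequenced. The interaction score is the log change in variant frequency from input to selection. That logarithm is base 2, with a pseudocount of 1 where a variant was absent.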

[2] = molecular target: T1, PUM1 PUF domain R6-RYL (Homo sapiens, UniProt Q14671 828-1176, N1043R;Q1047L)
T1 sequence: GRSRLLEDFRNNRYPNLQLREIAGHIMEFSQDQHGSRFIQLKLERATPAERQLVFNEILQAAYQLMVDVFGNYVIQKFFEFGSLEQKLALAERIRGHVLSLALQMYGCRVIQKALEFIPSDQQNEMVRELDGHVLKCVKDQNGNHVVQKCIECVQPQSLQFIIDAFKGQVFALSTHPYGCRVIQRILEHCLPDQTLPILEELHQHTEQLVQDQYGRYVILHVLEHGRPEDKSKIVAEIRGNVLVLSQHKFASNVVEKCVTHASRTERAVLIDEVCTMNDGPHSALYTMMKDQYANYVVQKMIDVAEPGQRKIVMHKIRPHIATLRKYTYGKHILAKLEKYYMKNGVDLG
Method in brief: as §1

[3] = molecular target: PUM1 PUF domain R5-PHL (Homo sapiens, UniProt Q14671 828-1176, C1007P;R1008H;Q1011L)
Method in brief: as §1

[4] = molecular target: PUM1 PUF domain R8-RHS (Homo sapiens, UniProt Q14671 828-1176, N1122R;Y1123H;Q1126S)
Method in brief: as §1

[5] = molecular target: T2, PUM1 PUF domain R6-SFM (Homo sapiens, UniProt Q14671 828-1176, N1043S;Y1044F;Q1047M)
T2 sequence: T1 sequence with R216S, Y217F, L220M
Method in brief: as §1

[6] = molecular target: T3, PUM1 PUF domain R6-GFS (Homo sapiens, UniProt Q14671 828-1176, N1043G;Y1044F;Q1047S)
T3 sequence: T1 sequence with R216G, Y217F, L220S
Method in brief: as §1

[7] = molecular target: PUM1 PUF domain R4-PHL (Homo sapiens, UniProt Q14671 828-1176, N971P;Q975L)
Method in brief: as §1

[8] = molecular target: PUM1 PUF domain R5-RCG (Homo sapiens, UniProt Q14671 828-1176, C1007R;R1008C;Q1011G)
Method in brief: as §1

[9] = molecular target: PUM1 PUF domain R5-NSC (Homo sapiens, UniProt Q14671 828-1176, C1007N;R1008S;Q1011C)
Method in brief: as §1

[10] = molecular target: PUM1 PUF domain R5-KQM (Homo sapiens, UniProt Q14671 828-1176, C1007K;R1008Q;Q1011M)
Method in brief: as §1

[11] = molecular target: PUM1 PUF domain R5-KGN (Homo sapiens, UniProt Q14671 828-1176, C1007K;R1008G;Q1011N)
Method in brief: as §1

[12] = molecular target: PUM1 PUF domain R1-RTV (Homo sapiens, UniProt Q14671 828-1176, S863R;R864T;Q867V)
Method in brief: as §1

[13] = molecular target: PUM1 PUF domain R4-HNA (Homo sapiens, UniProt Q14671 828-1176, N971H;H972N;Q975A)
Method in brief: as §1

[14] = molecular target: PUM1 PUF domain R5-RMM (Homo sapiens, UniProt Q14671 828-1176, C1007R;R1008M;Q1011M)
Method in brief: as §1

[15] = molecular target: PUM1 PUF domain R5-RVC (Homo sapiens, UniProt Q14671 828-1176, C1007R;R1008V;Q1011C)
Method in brief: as §1

For “GGCUAGAACUAGUGGAUCCCCCGGCGCCCGGCGGCUCGAGCCCGGGUAAGUGUAAAUAGUCUGCAUGCCGCCGGGCGCCAUGCCUGCAGGUCGACUCUAGAAAACAUG”, the binding signal [1] was 2.59 log2 enrichment (interaction score), the binding signal [2] was 2.68 log2 enrichment (interaction score) and the binding signal [3] was 4.35 log2 enrichment (interaction score). For the same sequence, the binding signal [4] was 3.91 log2 enrichment (interaction score), the binding signal [5] was 2.95 log2 enrichment (interaction score) and the binding signal [6] was 2.76 log2 enrichment (interaction score). The binding signal [7] was 5.53 log2 enrichment (interaction score).
“GGCUAGAACUAGUGGAUCCCCCGGCGCCCGGCGGCUCGAGCCCGGGUAAGUGUUAAUAGUCUGCAUGCCGCCGGGCGCCAUGCCUGCAGGUCGACUCUAGAAAACAUG” was tested, and the binding signal [8] was 3.29 log2 enrichment (interaction score), the binding signal [9] was 4.07 log2 enrichment (interaction score) and the binding signal [3] was 4.46 log2 enrichment (interaction score). For the same sequence, the binding signal [10] was 4.71 log2 enrichment (interaction score) and the binding signal [11] was 3.75 log2 enrichment (interaction score).
With “GGCUAGAACUAGUGGAUCCCCCGGCGCCCGGCGGCUCGAGCCCGGGUAAGUGUAAAUCGUCUGCAUGCCGCCGGGCGCCAUGCCUGCAGGUCGACUCUAGAAAACAUG” the binding signal [12] was 4.19 log2 enrichment (interaction score).
For “GGCUAGAACUAGUGGAUCCCCCGGCGCCCGGCGGCUCGAGCCCGGGUAAGUGUACAUAGUCUGCAUGCCGCCGGGCGCCAUGCCUGCAGGUCGACUCUAGAAAACAUG”, the binding signal [13] was 2.26 log2 enrichment (interaction score) and the binding signal [7] was 3.73 log2 enrichment (interaction score).
For “GGCUAGAACUAGUGGAUCCCCCGGCGCCCGGCGGCUCGAGCCCGGGUAAGUGUAAAUGGUCUGCAUGCCGCCGGGCGCCAUGCCUGCAGGUCGACUCUAGAAAACAUG”, the binding signal [12] was 2.39 log2 enrichment (interaction score).
With “GGCUAGAACUAGUGGAUCCCCCGGCGCCCGGCGGCUCGAGCCCGGGUAAGUGUCAAUAGUCUGCAUGCCGCCGGGCGCCAUGCCUGCAGGUCGACUCUAGAAAACAUG” the binding signal [8] was 3 log2 enrichment (interaction score), the binding signal [14] was 2.73 log2 enrichment (interaction score) and the binding signal [15] was 2.54 log2 enrichment (interaction score).

Source: publication PMC8384837, “Expanding the binding specificity for RNA recognition by a PUF domain”
